In ChEMBL document CHEMBL1961873, “Compounds: GSK PKIS; Assays: Nanosyn kinase panel” (2012):

Legend:
[1] = target: T1, Serine/threonine-protein kinase TBK1 (Homo sapiens) (UniProt Q9UHD2); settings: at 1 µM;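 also: values are mean inhibition of TBK1, screened as part of the GSK published kinase inhibitor set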
T1 sequence (whole entry): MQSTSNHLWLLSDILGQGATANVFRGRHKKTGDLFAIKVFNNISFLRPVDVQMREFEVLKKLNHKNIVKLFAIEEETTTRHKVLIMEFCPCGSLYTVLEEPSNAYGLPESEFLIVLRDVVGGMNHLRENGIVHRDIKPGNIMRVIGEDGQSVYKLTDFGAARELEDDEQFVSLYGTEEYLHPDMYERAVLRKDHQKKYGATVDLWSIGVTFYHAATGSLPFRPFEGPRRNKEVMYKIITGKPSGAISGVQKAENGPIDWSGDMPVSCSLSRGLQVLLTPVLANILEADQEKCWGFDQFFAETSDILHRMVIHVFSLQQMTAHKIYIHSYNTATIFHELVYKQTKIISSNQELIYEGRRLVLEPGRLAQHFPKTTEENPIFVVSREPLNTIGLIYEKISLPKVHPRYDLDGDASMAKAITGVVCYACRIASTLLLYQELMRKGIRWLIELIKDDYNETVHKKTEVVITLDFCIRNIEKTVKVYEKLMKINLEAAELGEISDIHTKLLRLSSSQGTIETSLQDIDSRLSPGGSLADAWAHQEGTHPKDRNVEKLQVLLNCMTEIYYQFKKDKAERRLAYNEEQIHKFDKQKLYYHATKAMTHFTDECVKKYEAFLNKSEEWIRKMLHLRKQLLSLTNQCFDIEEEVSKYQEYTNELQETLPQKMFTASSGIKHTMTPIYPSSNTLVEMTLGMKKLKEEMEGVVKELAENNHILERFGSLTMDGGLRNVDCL

[2] = target: T2, Testis-specific serine/threonine-protein kinase 1 (Homo sapiens) (UniProt Q9BXA7); settings: at 0.1 µM
T2 sequence (whole entry): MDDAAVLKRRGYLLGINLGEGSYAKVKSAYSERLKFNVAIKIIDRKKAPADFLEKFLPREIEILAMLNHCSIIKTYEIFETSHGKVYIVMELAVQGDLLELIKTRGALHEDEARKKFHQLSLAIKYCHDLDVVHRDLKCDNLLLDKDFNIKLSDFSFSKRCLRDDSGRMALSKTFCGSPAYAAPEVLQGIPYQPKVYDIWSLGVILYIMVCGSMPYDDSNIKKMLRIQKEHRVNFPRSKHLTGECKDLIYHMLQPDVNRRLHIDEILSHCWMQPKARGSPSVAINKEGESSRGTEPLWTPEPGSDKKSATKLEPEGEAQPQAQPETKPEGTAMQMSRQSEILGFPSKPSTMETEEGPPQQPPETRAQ

[3] = target: T2, Testis-specific serine/threonine-protein kinase 1 (Homo sapiens); settings: at 1 µM
[4] = target: T3, Testis-specific serine/threonine-protein kinase 2 (Homo sapiens) (UniProt Q96PF2); settings: at 0.1 µM
T3 sequence (whole entry): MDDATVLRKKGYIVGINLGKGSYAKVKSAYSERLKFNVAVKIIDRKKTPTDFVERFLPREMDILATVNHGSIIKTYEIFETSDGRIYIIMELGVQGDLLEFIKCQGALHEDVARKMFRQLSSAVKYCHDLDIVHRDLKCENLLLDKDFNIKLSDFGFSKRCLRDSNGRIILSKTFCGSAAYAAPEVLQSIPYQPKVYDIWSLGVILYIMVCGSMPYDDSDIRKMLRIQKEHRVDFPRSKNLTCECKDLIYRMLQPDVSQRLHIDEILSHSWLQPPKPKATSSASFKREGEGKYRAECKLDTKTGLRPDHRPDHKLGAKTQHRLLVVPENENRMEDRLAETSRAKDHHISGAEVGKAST

[5] = target: T3, Testis-specific serine/threonine-protein kinase 2 (Homo sapiens); settings: at 1 µM
[6] = target: Casein kinase I isoform alpha (Homo sapiens) (UniProt P48729); settings: at 0.1 µM
[7] = target: Casein kinase I isoform alpha (Homo sapiens) (UniProt P48729); settings: at 1 µM
[8] = target: Casein kinase I isoform gamma-1 (Homo sapiens) (UniProt Q9HCP0); settings: at 0.1 µM
[9] = target: Casein kinase I isoform gamma-1 (Homo sapiens) (UniProt Q9HCP0); settings: at 1 µM
[10] = target: Casein kinase I isoform gamma-2 (Homo sapiens) (UniProt P78368); settings: at 0.1 µM
[11] = target: Casein kinase I isoform gamma-2 (Homo sapiens) (UniProt P78368); settings: at 1 µM
[12] = target: Casein kinase I isoform gamma-3 (Homo sapiens) (UniProt Q9Y6M4); settings: at 0.1 µM
[13] = target: Casein kinase I isoform gamma-3 (Homo sapiens) (UniProt Q9Y6M4); settings: at 1 µM
[14] = target: Cyclin-dependent kinase 1 (Homo sapiens) (UniProt P06493); settings: at 0.1 µM
[15] = target: Cyclin-dependent kinase 1 (Homo sapiens) (UniProt P06493); settings: at 1 µM
[16] = target: Cyclin-dependent kinase 2 (Homo sapiens) (UniProt P24941); settings: at 0.1 µM
[17] = target: Cyclin-dependent kinase 2 (Homo sapiens) (UniProt P24941); settings: at 1 µM
[18] = target: Cyclin-dependent kinase 2 (Homo sapiens) (UniProt P24941); settings: at 0.1 µM; remark: listed apart in the source
[19] = target: Cyclin-dependent kinase 2 (Homo sapiens) (UniProt P24941); settings: at 1 µM; remark: listed apart in the source
[20] = target: CDK3/Cyclin E (Homo sapiens) (UniProt P24864+Q00526); settings: at 0.1 µM;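 also: reported percentages are mean inhibition values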
Sequence of CDK3/Cyclin E (Homo sapiens) (P24864 whole entry, looked up): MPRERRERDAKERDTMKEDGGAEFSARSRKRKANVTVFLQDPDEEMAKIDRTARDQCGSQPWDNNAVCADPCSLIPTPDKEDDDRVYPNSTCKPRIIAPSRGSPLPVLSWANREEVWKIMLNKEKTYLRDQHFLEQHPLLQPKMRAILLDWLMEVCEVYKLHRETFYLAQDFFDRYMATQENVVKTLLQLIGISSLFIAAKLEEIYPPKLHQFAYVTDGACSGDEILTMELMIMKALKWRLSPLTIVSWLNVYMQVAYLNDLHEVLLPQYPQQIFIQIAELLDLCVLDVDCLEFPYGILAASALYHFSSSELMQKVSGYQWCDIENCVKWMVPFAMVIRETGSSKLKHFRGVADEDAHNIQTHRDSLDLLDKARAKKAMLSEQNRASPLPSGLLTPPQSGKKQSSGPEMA
Sequence of CDK3/Cyclin E (Homo sapiens) (Q00526 whole entry, looked up): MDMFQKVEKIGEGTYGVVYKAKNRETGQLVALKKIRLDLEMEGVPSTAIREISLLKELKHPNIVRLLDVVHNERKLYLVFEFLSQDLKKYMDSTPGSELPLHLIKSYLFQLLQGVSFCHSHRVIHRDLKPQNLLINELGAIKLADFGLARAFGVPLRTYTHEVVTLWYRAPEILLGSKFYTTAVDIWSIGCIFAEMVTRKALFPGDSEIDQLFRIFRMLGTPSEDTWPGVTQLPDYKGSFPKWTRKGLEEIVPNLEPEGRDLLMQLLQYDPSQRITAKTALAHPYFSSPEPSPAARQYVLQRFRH

Sequence of Casein kinase I isoform alpha (Homo sapiens) (P48729 2-337 limits assumed): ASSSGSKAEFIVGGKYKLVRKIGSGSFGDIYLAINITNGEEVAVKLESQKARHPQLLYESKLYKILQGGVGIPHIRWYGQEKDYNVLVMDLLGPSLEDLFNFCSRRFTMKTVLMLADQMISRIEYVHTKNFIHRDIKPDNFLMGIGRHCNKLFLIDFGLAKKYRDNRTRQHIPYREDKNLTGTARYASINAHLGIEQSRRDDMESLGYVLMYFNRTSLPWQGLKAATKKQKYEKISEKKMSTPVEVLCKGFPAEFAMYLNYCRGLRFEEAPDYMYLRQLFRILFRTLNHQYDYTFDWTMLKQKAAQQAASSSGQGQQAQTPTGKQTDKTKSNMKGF
Sequence of Casein kinase I isoform gamma-2 (Homo sapiens) (P78368 whole entry, looked up, canonical isoform): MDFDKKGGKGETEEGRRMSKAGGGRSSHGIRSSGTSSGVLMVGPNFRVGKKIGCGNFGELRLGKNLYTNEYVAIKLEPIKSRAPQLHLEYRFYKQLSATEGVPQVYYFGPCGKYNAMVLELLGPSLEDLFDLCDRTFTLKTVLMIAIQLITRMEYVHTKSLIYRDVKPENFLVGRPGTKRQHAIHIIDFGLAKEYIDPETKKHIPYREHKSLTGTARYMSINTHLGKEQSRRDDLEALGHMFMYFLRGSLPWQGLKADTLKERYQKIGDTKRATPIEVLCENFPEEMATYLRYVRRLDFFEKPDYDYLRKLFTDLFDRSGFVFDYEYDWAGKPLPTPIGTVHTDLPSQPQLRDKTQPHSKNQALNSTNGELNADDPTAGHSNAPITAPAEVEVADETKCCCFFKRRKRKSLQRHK
Sequence of Cyclin-dependent kinase 1 (Homo sapiens) (P06493 whole entry, looked up): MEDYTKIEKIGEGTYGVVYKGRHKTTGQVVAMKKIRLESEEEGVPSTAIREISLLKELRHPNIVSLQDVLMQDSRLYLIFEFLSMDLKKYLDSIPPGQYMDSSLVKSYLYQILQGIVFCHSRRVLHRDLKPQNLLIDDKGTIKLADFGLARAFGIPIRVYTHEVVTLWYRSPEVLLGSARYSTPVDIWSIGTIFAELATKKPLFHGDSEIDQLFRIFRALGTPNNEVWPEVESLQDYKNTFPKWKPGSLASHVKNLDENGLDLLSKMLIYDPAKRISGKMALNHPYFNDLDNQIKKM
Sequence of Casein kinase I isoform gamma-3 (Homo sapiens) (Q9Y6M4 whole entry, looked up, canonical isoform): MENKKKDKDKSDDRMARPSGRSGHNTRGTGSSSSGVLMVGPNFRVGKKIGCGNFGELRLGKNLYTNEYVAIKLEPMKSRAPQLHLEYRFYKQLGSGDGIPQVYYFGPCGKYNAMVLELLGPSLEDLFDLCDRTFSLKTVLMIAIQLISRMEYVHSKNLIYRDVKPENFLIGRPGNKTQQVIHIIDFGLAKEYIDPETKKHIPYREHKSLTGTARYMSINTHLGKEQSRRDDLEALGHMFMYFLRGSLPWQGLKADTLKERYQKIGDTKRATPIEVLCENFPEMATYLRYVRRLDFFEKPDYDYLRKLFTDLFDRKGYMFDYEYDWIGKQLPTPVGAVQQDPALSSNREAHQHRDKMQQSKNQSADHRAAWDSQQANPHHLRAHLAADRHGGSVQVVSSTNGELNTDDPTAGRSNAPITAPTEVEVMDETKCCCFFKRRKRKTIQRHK
Sequence of Casein kinase I isoform gamma-1 (Homo sapiens) (Q9HCP0 whole entry, looked up, canonical isoform): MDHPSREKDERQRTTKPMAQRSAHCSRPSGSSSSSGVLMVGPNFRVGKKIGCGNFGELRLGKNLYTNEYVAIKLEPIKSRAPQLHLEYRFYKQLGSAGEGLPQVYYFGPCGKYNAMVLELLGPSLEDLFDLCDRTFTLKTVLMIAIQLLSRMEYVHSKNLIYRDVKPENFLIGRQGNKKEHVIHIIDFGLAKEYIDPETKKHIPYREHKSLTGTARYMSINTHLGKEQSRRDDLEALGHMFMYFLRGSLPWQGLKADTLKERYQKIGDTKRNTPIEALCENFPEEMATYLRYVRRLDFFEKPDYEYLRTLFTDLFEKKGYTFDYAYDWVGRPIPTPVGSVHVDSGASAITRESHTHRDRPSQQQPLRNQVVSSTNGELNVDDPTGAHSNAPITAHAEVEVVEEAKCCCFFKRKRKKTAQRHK

Compound	inhibition [1] [%]	inhibition [2] [%]	inhibition [3] [%]	inhibition [4] [%]	inhibition [5] [%]	inhibition [6] [%]	inhibition [7] [%]	inhibition [8] [%]	inhibition [9] [%]	inhibition [10] [%]	inhibition [11] [%]	inhibition [12] [%]	inhibition [13] [%]	inhibition [14] [%]	inhibition [15] [%]	inhibition [16] [%]	inhibition [17] [%]	inhibition [18] [%]	inhibition [19] [%]	inhibition [20] [%]
N#Cc1c(NC(=O)c2cccc3ccccc23)sc2c1CCCC2	6.64	3.39	2.26	0.88	0.92	-0.66	2.15	2.73	2.82	2.2	3.02	2.06	2.66	1.07	5.24	4.98	0.97	5.24	6.76	2.56
CS(=O)(=O)CCN(CC#N)Cc1ccc(-c2ccc3ncnc(Nc4ccc(OCc5cccc(F)c5)c(Cl)c4)c3c2)o1	1.61	1.37	1.5	0.63	1.39	1	2.88	-2.14	-3.1	-1.98	-2.18	-1.66	-4.35	-3.13	-3.04	-1.63	-2.87	-2.44	-4.09	-2.24
NCc1ccc(-c2nc(-c3ccc(Cl)c(O)c3)c(-c3ccncc3)[nH]2)cc1	1.76	0.52	0.46	-0.98	-1.3	3.06	15.7	0.41	2.73	0.27	2.74	0.3	3.09	1.68	3.12	1.79	0.56	1.58	2.98	0.9
COC(=O)Nc1nc2cc(Oc3cccc(NC(=O)Nc4cc(C(F)(F)F)ccc4F)c3)ccc2[nH]1	4.23	-0.26	-0.63	-0.42	-1.58	-1.03	-0.8	0.24	0.48	-0.21	-0.35	-2.32	-1.3	2.66	0.7	0.37	-0.89	0.62	1.21	-0.22
Cc1ccc(C(=O)NC2CCCCC2)cc1-c1ccc(C(=O)NCC2CC2)cc1	3.86	1.44	-1.51	-0.17	-1.47	4.32	3.89	1.72	2.66	0.35	2.68	2.21	2.73	0.67	0.28	0.88	7.52	2.63	3.98	2.34
CC1=C(C(=O)Nc2ccc3[nH]ncc3c2)C(c2ccc3ccccc3c2)CC(=O)N1 (stereo not given)	4.09	1.35	1.04	1.35	0.44	1.57	3.29	1.69	3.15	1.16	1.9	0.93	3.24	0.76	2.25	2.98	9.64	3.36	14.2	0.42
CNC(=O)c1cncc(/C=C/c2c(Cl)cccc2Cl)c1	4.76	3.51	4.44	1.15	3.45	2.31	6.99	4.49	6.18	2.94	7.62	1.61	4.59	-1.13	-0.82	0.92	-0.22	-0.41	3.85	-4.75
Nc1ncnc2occ(-c3ccc(NC(=O)Nc4cccc(C(F)(F)F)c4)cc3)c12	4.59	4.54	4.9	1.47	2.55	3.35	5.6	5.08	10.1	4.03	7.31	3.11	10.3	-0.24	4.91	2.4	8.86	4.68	10.8	2.04
NS(=O)(=O)c1cccc(-c2ccc3c(NC(=O)C4CC4)n[nH]c3c2)c1	0.44	-0.2	-0.47	-0.61	-0.16	4.11	4.53	-0.89	0.05	-0.75	-1.38	-0.89	2.47	0.37	1.15	0.27	-6.96	0.15	3.36	0.71
CCn1c(-c2nonc2N)nc2ccncc21	1.82	2.36	1.75	0.59	-0.93	0.34	1.43	0.65	-0.84	0.24	0.81	-0.09	1.21	0.77	1.88	1.3	4.47	1.11	4.8	2.26
COc1cc2c(cc1Nc1nc(N3CCc4ccccc43)c3cc[nH]c3n1)N(C(=O)CN(C)C)CC2	5.19	10.2	19.2	9.19	13.6	6.69	2.45	1.43	3.55	0.72	2.57	0.55	4.52	0.08	1.02	0.42	-1.8	1.6	1.6	0.81
COc1cc2ncn(-c3cc(OCc4ccccc4Cl)c(C(N)=O)s3)c2cc1OC	28.7	1.82	4.67	0.7	1.63	1.79	0.67	0.19	1.8	-0.04	1.68	1.38	2.71	1.92	6.22	1.7	6.39	2.24	5.06	3.11
NC(=O)c1cccc(Nc2nccc(Nc3cccc4[nH]ncc34)n2)c1	26.1	-0.96	15.6	-1.7	-1.85	1.36	1.87	-2.71	5.27	-1.57	1.89	-2.55	9.56	1.69	14.5	10.3	59.9	3.38	34.2	1.14
